KB-3-1 cytotox: KB-3-1 parental cell cytotoxicity. KB-3-1 viability, CellTiter-Glo ATP luminescence, 72 h. 400,000 tested, 1.4% active. Potency, µM (highest dose often 46.1 µM), most hits filed as cytotoxic. AID 1347075; note: % is set by controls: 0 for no effect and ±100 for the full control effect; nearly all actives have a fitted effect of over 60% in size
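Multi-concentration cytotoxicity screen in KB-3-1 cells grown in DMEM lacking phenol red with 10% FBS. After 72 h at 37 °C with compound, ATP-dependent luminescence was recorded.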
KB-V1 MDR tox: KB-V1 MDR subline cytotoxicity; 400,000 tested, 3.4% active; Potency, µM (series often up to 46.1 µM), actives largely listed as cytotoxic; AID 1347076; KB-V1 MDR cells viability, CellTiter-Glo, 72 h; note: % is set by controls: 0 for no effect and ±100 for the full control effect; nearly all actives have a fitted effect of over 60% in size
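Cytotoxicity toward P-gp-expressing KB-V1 cells was determined as loss of CellTiter-Glo luminescence after 72 h at 37 degrees C. Compounds were tested in quantitative HTS format across a concentration range, with curves fitted to normalized data.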
SW480 rerep: inducers of DNA re-replication in SW480 colon cancer cells; SW480 DNA re-replication, Hoechst DNA content imaging, 48 h; Potency, µM (series often up to 46.1 µM), for inactives: at the top dose re-replication activation, hits mostly activators; 340,000 tested, 1.8% active; AID 624297; note: % of control where 0% means no effect; nearly all actives have a fitted effect of over 55% in size
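Readout is total intensity of Hoechst-stained nuclei, excited at 405 nm and collected at 500-530 nm. Compound treatment lasted 48 hr at 37 C in 5% CO2 before staining.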
ELG1 repair inh: ELG1-dependent DNA repair inhibition; HEK293T ELG1-luciferase reporter, luminescence, 16 h; DNA damage induced by 5-fluorouridine; Potency, µM (doses to about 46.1 µM), for the others: at the top dose activity change, negative = inhibition, usual class: inhibitors; 330,000 tested, 2.3% active; AID 504467; note: % is set by controls: 0 for no effect and ±100 for the full control effect; nearly all actives have a fitted effect of over 55% in size
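Cells (2,000 per well) received 5-fluorouridine plus test compound or DMSO and were incubated 16 hr at 37 °C, 5% CO2. Luciferase activity was read by luminescence 30 min after ONE-Glo addition; signal suppression marked inhibition of damage-induced ELG1 function.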
MCF10A rerep: inducers of DNA re-replication in MCF 10A breast cells | MCF 10A DNA re-replication, Hoechst nuclear intensity, 48 h | Potency, µM (top dose mostly 46.1 µM), without a hit: top-dose activity, positive = re-replication, most hits filed as activators | 350,000 tested, 2.9% active | AID 624296; note: % of control where 0% means no effect; nearly all actives have a fitted effect of over 50% in size
Starred values were filed as active, the others as inactive; [ ] = dose if it differs, or a comment. Shown are actives, neighbours in structure and some others; about 8.2% of the full set was active somewhere. Calls come from the whole dose curve; as a rule, active = well fitted curve in the direction sought with a large enough effect; inconclusive = small, poorly fitted or top-dose-only effect, or another doubt; inactive = no such curve, though single readings can be large; an effect the other way counts as inactive or inconclusive. Potency is the fitted concentration of half-maximal effect.

What do the screens show for `CSCCC(NC(=O)c1ccccc1Cl)C(=O)N(C)Cc1cccs1` (centres undefined)?
SW480 rerep: -2.8%; ELG1 repair inh: 1.1%; MCF10A rerep: -1.6%

How did O=C(N/N=C/c1ccc(O)cc1)c1ccc(COc2cc(Cl)ccc2Cl)o1 do in these assays?
KB-3-1 cytotox: inactive; KB-V1 MDR tox: inactive; SW480 rerep: 2.4%; ELG1 repair inh: 20.5%; MCF10A rerep: 18.4µM*

Results for CCCC(O)c1nc2ccccc2n1CCCOc1ccc(Cl)cc1 (centres undefined) ?
KB-3-1 cytotox: inactive; KB-V1 MDR tox: inactive

Results for COc1ccc2nc(-c3ccccc3)nc(SCC(=O)NCC3CCCO3)c2c1 (centres undefined) ?
KB-3-1 cytotox: inactive; KB-V1 MDR tox: inconclusive; SW480 rerep: 1.9%; ELG1 repair inh: inconclusive; MCF10A rerep: inconclusive

Results for CCN(c1ccccc1)S(=O)(=O)c1ccc(N2CCN(c3ccc(OC)cc3)CC2)nc1 ?
KB-3-1 cytotox: inactive; KB-V1 MDR tox: inactive; SW480 rerep: -14.7%; ELG1 repair inh: inconclusive; MCF10A rerep: -4.6%

Results for Nc1ccc(CSc2ccc(Cl)cc2)c(Cl)c1 ?
KB-3-1 cytotox: inactive; KB-V1 MDR tox: inactive; SW480 rerep: inconclusive; MCF10A rerep: 20.6µM*

How did CCC(CC)C(=O)N(C)c1c(C)nc2c(OCC(=O)C(C)(C)C)cccn12 do in these assays?
KB-3-1 cytotox: inactive; KB-V1 MDR tox: inactive

Results for Cc1nc2ccc(S(=O)(=O)Nc3cccc(-c4nc5cccnc5s4)c3)cc2s1 ?
KB-3-1 cytotox: inconclusive; KB-V1 MDR tox: inactive; SW480 rerep: 2.0%; ELG1 repair inh: 3.5%; MCF10A rerep: 6.51µM*

How did CC1CCCCN1C(=O)CCC(=O)Nc1nnc(C(F)(F)F)s1 (centres undefined) do in these assays?
KB-3-1 cytotox: inactive; KB-V1 MDR tox: inactive; SW480 rerep: inconclusive; ELG1 repair inh: 2.4%; MCF10A rerep: 23.1µM*

How did CN=C(N)NC(=O)Nc1c(C)cccc1C do in these assays?
KB-3-1 cytotox: inactive; KB-V1 MDR tox: inactive; SW480 rerep: 16.4µM*; ELG1 repair inh: 1.5%; MCF10A rerep: 0.2%

Results for COCCCn1c(=N)c(C(=O)NCC2CCCO2)cc2c(=O)n3ccccc3nc21 (centres undefined) ?
KB-3-1 cytotox: inactive; KB-V1 MDR tox: inactive; SW480 rerep: 6.51µM*; ELG1 repair inh: -0.7%; MCF10A rerep: 11.6µM*

Results for Nc1c(C(=O)NC2CC2)c2nc3ccccc3nc2n1-c1ccc2c(c1)OCO2 ?
KB-3-1 cytotox: inactive; KB-V1 MDR tox: inactive; SW480 rerep: inconclusive; ELG1 repair inh: 16.4µM*; MCF10A rerep: 2.91µM*

How did Cc1oc(-c2ccccc2F)nc1CSCC(=O)NC1CCCC1 do in these assays?
KB-3-1 cytotox: inactive; KB-V1 MDR tox: inconclusive; SW480 rerep: 2.2%; ELG1 repair inh: 8.1%; MCF10A rerep: 7.9%

How did COc1cccc(NC(=O)Cn2c(-c3nonc3N)nc3ccccc32)c1 do in these assays?
KB-3-1 cytotox: inactive; KB-V1 MDR tox: inconclusive

What do the screens show for `O=C(C[n+]1cc(Br)cc2ccccc21)c1ccc(O)c(O)c1`?
KB-3-1 cytotox: inconclusive; KB-V1 MDR tox: inactive

What do the screens show for `Cc1ccc2nc(-c3ccc(NS(=O)(=O)c4ccc(F)c(F)c4)cc3)sc2c1`?
KB-3-1 cytotox: inactive; KB-V1 MDR tox: inactive; SW480 rerep: inconclusive; ELG1 repair inh: inconclusive; MCF10A rerep: 10.3µM*

What do the screens show for `Cc1ccc(NC(=O)COc2ccc(N(C)C(=O)C(C)(C)C)cc2)cc1S(=O)(=O)N1CCCCC1`?
KB-3-1 cytotox: 16.4µM*; KB-V1 MDR tox: 18.4µM*; SW480 rerep: 6.9%; ELG1 repair inh: 8.2µM*; MCF10A rerep: -1.6%

What do the screens show for `Cc1cc(C(=O)NCc2cc(F)cc3c2OCOC3)nn1C`?
KB-3-1 cytotox: inactive; KB-V1 MDR tox: inactive; SW480 rerep: -5.4%; ELG1 repair inh: -6.8%; MCF10A rerep: -2.6%

What do the screens show for `Cc1ccc(-c2nc3cccnc3o2)cc1NC(=O)COc1ccc(C(C)(C)C)cc1`?
KB-3-1 cytotox: inconclusive; KB-V1 MDR tox: inconclusive; SW480 rerep: inconclusive; ELG1 repair inh: inconclusive; MCF10A rerep: 18.4µM*

Results for CSc1nc(-c2ccc(Cl)cc2)c(C#N)c(=O)[nH]1 ?
KB-3-1 cytotox: inactive; KB-V1 MDR tox: inactive; SW480 rerep: 20.5%; ELG1 repair inh: -2.3%; MCF10A rerep: -9.5%

What do the screens show for `COc1cccc(N2CCN(C(=O)c3cc(-c4ccccc4)nc4c3cnn4C(C)C)CC2)c1`?
KB-3-1 cytotox: inconclusive; KB-V1 MDR tox: inactive; SW480 rerep: inconclusive; ELG1 repair inh: 11.6µM*; MCF10A rerep: inconclusive

Results for CC(C)CNC(=O)c1cccc(NC(=O)Cc2ccc(Cl)cc2)c1 ?
KB-3-1 cytotox: inconclusive; KB-V1 MDR tox: 5.8µM*; SW480 rerep: -126.8%; ELG1 repair inh: inconclusive; MCF10A rerep: -72.4%

How did COC(=O)/C=C1\SC(=Nc2ccc(OC)cc2)NC1=O do in these assays?
KB-3-1 cytotox: inactive; KB-V1 MDR tox: inactive; SW480 rerep: -10.3%; ELG1 repair inh: 5.2%; MCF10A rerep: 3.66µM*

What do the screens show for `CC(=O)O[C@H]1C(=O)[C@]2(C)[C@H]([C@H](OC(=O)c3ccccc3)[C@]3(O)C[C@H](OC(=O)[C@H](O)[C@@H](NC(=O)c4ccccc4)c4ccccc4)C(C)=C1C3(C)C)[C@]1(OC(C)=O)CO[C@@H]1C[C@@H]2O`?
KB-3-1 cytotox: 0.164µM*; KB-V1 MDR tox: 18.4µM*; SW480 rerep: inconclusive; MCF10A rerep: 93.2%

How did CC(C)N(CCCNC(=O)Cn1c(=O)c2cccn2c2ccccc21)Cc1ccccc1 do in these assays?
KB-3-1 cytotox: inactive; KB-V1 MDR tox: inactive; SW480 rerep: inconclusive; ELG1 repair inh: 5.0%; MCF10A rerep: 4.2%

How did COc1ccccc1CNC(=O)C(C)n1c(=O)cc(C(F)(F)F)c2c(C)nn(C)c21 (centres undefined) do in these assays?
KB-3-1 cytotox: inactive; KB-V1 MDR tox: inactive

What do the screens show for `Cc1ccc(C2C(=O)N(C3CCCC3)CC(=O)N2C2CCCCC2)cc1` (centres undefined)?
KB-3-1 cytotox: inactive; KB-V1 MDR tox: 2.91µM*; SW480 rerep: 3.4%; ELG1 repair inh: 4.8%; MCF10A rerep: 7.5%

What do the screens show for `O=C(NCc1cccnc1)C(=O)NCC(c1ccco1)N1CCN(c2ccccc2)CC1` (centres undefined)?
KB-3-1 cytotox: inactive; KB-V1 MDR tox: 9.2µM*; SW480 rerep: inconclusive; ELG1 repair inh: 0.5%; MCF10A rerep: 4.3%

How did Cc1ccc(C(=O)CSc2nc(-c3ccccc3)nc3c2CCCC3)cc1C do in these assays?
KB-3-1 cytotox: inactive; KB-V1 MDR tox: inactive

How did COc1cccc(-c2oc3c(c2C#CCCO)C(O)CCC3)c1 (centres undefined) do in these assays?
KB-3-1 cytotox: inactive; KB-V1 MDR tox: inactive

Results for Cc1ccc(NC(=O)N2CCOCC2)c(C)c1 ?
KB-3-1 cytotox: inactive; KB-V1 MDR tox: inactive; SW480 rerep: -10.4%; ELG1 repair inh: 7.4%; MCF10A rerep: -6.1%

Results for COc1cc(-c2nc3ccccn3c2/N=C/c2cc(OC)c(OC)c(OC)c2)ccc1O ?
KB-3-1 cytotox: inactive; KB-V1 MDR tox: inactive; SW480 rerep: -5.1%; MCF10A rerep: 3.3%

Source: PubChem BioAssay (National Center for Advancing Translational Sciences (NCATS))
